Legend:
Assay in all cases: DAPPL (digital affinity profiling via proximity ligation, sequencing); 10 mM Tris-HCl pH 7.5, 50 mM NaCl, 1 mM DTT, 4% glycerol, room temperature, 30 min; GST-TFs on glutathione beads, 16-mer random dsDNA library, 0.1% formaldehyde crosslink after washing; high values mean tight binding
Conditions in all cases: protein: recombinant; tags: N-terminal GST; dsDNA, one strand shown
FLI1 = target: T1, FLI1 (Homo sapiens, UniProt Q01543 1-452)
T1 sequence: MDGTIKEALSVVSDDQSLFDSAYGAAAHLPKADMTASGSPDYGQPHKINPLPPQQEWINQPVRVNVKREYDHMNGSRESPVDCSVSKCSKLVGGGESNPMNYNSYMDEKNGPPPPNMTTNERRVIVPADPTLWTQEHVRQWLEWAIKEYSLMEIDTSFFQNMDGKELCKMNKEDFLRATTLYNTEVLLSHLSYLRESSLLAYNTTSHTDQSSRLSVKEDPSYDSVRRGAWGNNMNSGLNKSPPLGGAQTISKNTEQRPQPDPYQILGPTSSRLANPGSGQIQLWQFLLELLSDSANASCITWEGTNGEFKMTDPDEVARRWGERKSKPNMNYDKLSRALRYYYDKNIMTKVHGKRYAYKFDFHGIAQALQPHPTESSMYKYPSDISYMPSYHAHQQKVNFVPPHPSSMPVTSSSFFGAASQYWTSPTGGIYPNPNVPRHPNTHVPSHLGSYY
In short: (§1)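 Pools were built from human transcription factors expressed in yeast as GST fusions, captured on glutathione beads and DNA-barcoded, along with a tag-only sample. Incubation with 200 nmole of a 16-mer random double-stranded DNA library lasted 30 min at room temperature in Tris/NaCl/DTT/glycerol buffer, and was followed by washing, 0.1% formaldehyde crosslinking, proximity ligation, PCR amplification and Illumina NextSeq500 sequencing. Binding signal is the quotient of each hexamer's read frequency for a factor and its frequency for the tag-only sample.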

ELK1 = target: T2, ELK1 (Homo sapiens, UniProt P19419 1-428)
T2 sequence: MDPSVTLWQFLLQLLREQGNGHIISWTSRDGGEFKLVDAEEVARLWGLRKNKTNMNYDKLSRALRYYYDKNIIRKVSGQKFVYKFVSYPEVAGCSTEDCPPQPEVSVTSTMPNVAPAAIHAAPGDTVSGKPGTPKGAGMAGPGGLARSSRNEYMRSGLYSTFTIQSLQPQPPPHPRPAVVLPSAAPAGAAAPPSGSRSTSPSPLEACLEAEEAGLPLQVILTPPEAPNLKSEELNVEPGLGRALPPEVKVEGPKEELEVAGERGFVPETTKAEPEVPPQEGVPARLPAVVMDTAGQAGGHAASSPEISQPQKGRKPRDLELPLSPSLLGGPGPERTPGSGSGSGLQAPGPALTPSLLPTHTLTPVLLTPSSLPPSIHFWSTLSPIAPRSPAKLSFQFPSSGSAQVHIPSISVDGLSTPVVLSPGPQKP
In short: as §1

GABPA = target: T3, GABPA (Homo sapiens, UniProt Q06546 1-454)
T3 sequence: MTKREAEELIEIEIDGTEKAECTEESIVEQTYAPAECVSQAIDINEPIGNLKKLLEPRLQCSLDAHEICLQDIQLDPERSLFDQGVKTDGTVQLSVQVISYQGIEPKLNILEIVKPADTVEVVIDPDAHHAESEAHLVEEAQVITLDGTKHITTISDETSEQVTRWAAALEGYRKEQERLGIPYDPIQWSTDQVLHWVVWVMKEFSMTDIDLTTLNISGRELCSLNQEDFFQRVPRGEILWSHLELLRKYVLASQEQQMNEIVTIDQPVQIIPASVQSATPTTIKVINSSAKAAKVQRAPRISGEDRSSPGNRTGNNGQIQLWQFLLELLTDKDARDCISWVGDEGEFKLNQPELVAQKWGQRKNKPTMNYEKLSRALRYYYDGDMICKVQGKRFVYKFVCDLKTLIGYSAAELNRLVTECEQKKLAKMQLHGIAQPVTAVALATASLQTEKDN
In short: as §1

ERG = target: T4, ERG (Homo sapiens, UniProt P11308 1-479)
T4 sequence: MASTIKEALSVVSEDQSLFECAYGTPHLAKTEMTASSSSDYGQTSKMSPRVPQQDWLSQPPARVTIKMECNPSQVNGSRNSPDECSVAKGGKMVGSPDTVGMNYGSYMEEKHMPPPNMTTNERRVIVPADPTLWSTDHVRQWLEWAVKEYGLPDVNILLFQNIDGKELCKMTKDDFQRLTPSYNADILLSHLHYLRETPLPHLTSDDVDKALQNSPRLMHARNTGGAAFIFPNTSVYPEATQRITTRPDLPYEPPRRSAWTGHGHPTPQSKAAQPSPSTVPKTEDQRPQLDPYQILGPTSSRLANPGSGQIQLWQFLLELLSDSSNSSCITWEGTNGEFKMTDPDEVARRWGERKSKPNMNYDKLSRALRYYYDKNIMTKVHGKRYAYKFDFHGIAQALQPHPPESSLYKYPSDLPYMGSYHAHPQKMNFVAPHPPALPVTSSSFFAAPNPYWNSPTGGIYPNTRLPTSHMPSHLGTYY
In short: as §1

ELF1 = ELF1 (Homo sapiens, UniProt P32519 1-619)
Sequence of ELF1 (P32519 whole entry): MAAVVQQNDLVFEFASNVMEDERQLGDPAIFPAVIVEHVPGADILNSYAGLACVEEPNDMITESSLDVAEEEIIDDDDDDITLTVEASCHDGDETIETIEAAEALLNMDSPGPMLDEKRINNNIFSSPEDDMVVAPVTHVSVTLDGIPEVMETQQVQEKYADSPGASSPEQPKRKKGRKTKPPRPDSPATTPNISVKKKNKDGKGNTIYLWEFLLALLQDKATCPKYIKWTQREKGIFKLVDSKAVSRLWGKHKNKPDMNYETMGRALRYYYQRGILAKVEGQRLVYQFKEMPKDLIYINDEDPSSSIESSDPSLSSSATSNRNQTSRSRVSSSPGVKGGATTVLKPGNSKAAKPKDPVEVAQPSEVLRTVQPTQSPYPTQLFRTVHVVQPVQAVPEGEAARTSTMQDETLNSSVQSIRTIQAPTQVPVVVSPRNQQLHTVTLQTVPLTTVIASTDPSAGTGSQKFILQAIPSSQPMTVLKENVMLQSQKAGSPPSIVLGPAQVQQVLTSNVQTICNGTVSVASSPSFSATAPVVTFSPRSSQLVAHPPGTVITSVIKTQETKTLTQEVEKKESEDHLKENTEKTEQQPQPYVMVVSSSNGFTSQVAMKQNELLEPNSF
In short: as §1

EHF = target: T5, EHF (Homo sapiens, UniProt Q9NZC4 1-300)
T5 sequence: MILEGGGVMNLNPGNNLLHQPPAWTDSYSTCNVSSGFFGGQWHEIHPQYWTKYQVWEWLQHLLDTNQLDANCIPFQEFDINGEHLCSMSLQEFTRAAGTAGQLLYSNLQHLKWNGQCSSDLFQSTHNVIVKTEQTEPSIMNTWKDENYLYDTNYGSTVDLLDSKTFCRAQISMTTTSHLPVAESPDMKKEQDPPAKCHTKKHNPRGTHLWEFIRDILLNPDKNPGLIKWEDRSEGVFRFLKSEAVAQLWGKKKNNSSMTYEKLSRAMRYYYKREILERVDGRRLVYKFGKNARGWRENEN
In short: as §1

SPI1 = SPI1 (Homo sapiens, UniProt P17947 1-270)
In short: as §1

SPIB = SPIB (Homo sapiens, UniProt Q01892 1-262)
Sequence of SPIB (Q01892 whole entry): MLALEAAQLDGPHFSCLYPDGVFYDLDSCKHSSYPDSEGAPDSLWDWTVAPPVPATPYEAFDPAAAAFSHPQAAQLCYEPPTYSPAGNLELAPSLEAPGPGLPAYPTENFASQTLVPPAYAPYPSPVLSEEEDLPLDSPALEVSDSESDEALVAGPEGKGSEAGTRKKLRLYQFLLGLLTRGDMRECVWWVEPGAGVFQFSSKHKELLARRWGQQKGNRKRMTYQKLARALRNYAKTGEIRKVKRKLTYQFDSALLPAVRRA
In short: as §1

ETV5 = ETV5 (Homo sapiens, UniProt P41161 1-510)
Sequence of ETV5 (P41161 whole entry): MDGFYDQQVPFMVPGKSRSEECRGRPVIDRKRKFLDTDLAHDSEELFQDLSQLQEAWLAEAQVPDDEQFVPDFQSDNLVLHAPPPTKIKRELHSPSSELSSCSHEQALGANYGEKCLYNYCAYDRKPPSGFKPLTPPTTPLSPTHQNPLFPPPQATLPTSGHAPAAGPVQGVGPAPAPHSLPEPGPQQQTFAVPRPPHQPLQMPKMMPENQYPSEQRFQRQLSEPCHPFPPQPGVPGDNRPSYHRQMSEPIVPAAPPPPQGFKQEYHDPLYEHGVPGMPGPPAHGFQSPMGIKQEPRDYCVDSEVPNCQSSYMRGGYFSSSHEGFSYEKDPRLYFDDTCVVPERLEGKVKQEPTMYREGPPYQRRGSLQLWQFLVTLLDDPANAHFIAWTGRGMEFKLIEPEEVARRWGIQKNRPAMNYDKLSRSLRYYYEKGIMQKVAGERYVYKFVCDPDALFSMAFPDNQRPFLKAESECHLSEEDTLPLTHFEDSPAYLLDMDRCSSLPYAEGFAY
In short: as §1

ELF4 = ELF4 (Homo sapiens, UniProt Q99607 1-663)
Sequence of ELF4 (Q99607 whole entry): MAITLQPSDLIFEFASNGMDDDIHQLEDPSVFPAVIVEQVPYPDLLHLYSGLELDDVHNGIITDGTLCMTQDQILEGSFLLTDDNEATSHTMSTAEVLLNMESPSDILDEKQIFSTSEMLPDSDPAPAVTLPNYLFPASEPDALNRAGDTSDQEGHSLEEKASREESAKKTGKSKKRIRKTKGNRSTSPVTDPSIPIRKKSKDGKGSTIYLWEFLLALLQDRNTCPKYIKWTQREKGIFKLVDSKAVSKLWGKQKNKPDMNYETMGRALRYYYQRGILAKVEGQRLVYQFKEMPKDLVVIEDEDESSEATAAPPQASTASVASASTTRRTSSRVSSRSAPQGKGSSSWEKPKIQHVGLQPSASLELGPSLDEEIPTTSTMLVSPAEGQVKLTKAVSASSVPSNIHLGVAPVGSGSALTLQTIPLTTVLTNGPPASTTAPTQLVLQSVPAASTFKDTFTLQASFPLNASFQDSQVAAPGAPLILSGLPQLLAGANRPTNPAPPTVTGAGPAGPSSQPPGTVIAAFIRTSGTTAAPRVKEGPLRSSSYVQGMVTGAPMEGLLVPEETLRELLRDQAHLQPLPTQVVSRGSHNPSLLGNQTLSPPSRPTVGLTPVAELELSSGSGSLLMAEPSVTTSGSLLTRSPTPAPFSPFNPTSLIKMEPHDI
In short: as §1

ETV2 = target: T6, ETV2 (Homo sapiens, UniProt O00321 1-342)
T6 sequence: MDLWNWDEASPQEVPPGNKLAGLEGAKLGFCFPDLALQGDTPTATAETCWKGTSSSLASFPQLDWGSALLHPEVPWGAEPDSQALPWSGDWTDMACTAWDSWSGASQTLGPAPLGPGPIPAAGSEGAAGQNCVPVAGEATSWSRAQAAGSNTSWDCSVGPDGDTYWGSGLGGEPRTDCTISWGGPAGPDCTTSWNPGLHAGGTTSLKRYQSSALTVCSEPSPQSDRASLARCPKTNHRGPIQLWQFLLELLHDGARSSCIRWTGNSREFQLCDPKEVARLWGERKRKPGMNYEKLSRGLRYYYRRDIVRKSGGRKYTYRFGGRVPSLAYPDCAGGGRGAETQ
In short: as §1

ELF3 = target: T7, ELF3 (Homo sapiens, UniProt P78545 1-371)
T7 sequence: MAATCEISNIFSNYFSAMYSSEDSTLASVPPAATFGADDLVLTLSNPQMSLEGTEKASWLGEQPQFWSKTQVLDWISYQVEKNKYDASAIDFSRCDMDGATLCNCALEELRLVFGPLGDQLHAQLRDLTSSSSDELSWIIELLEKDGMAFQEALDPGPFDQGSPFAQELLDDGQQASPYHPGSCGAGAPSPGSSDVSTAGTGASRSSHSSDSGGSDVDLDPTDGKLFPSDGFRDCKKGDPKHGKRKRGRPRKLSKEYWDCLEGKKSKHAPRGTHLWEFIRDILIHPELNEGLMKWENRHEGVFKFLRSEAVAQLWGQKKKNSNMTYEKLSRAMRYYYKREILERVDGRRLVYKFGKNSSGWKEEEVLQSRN
In short: as §1

ETV1 = ETV1 (Homo sapiens, UniProt P50549 1-477)
Sequence of ETV1 (P50549 whole entry): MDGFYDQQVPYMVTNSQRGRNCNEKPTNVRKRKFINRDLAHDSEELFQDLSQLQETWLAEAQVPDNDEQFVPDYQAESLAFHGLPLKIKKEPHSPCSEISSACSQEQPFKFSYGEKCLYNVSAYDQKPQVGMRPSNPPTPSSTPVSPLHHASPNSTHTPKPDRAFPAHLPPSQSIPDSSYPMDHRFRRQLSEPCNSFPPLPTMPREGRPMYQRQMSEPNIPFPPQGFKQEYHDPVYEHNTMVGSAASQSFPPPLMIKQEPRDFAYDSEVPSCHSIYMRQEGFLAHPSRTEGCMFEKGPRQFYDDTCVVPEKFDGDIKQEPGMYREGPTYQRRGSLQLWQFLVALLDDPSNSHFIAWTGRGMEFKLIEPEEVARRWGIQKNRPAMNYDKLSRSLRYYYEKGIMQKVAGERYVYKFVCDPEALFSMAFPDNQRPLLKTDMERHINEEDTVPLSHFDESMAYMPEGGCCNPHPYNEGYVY
In short: as §1

ERF = target: T8, ERF (Homo sapiens, UniProt P50548 1-548)
T8 sequence: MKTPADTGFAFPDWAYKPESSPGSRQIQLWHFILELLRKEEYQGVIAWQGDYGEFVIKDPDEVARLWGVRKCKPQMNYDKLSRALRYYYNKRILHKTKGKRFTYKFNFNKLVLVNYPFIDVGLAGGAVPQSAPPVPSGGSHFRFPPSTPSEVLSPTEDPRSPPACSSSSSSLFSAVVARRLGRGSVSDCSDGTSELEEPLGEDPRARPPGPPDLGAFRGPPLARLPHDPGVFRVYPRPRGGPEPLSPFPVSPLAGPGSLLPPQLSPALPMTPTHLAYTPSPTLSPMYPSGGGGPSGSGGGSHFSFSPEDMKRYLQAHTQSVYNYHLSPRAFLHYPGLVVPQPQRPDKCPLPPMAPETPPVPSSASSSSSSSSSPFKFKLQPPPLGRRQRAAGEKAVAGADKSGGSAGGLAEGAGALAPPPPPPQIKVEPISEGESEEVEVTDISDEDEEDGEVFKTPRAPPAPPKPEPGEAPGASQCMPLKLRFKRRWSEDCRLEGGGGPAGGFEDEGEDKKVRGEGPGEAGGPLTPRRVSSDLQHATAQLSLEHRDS
In short: as §1

ETV3L = target: T9, ETV3L (Homo sapiens, UniProt Q6ZN32 1-361)
T9 sequence: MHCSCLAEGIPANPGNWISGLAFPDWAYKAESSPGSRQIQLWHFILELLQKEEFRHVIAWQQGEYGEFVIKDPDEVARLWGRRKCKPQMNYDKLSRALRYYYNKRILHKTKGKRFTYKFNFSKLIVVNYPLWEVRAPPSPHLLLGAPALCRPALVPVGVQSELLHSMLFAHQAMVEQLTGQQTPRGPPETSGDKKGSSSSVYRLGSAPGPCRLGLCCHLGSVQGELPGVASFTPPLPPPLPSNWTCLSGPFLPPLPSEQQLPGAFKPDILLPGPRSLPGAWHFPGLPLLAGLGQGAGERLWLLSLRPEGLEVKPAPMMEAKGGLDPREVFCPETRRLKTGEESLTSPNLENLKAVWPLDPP
In short: as §1

ETS2 = target: T10, ETS2 (Homo sapiens, UniProt P15036 1-469)
T10 sequence: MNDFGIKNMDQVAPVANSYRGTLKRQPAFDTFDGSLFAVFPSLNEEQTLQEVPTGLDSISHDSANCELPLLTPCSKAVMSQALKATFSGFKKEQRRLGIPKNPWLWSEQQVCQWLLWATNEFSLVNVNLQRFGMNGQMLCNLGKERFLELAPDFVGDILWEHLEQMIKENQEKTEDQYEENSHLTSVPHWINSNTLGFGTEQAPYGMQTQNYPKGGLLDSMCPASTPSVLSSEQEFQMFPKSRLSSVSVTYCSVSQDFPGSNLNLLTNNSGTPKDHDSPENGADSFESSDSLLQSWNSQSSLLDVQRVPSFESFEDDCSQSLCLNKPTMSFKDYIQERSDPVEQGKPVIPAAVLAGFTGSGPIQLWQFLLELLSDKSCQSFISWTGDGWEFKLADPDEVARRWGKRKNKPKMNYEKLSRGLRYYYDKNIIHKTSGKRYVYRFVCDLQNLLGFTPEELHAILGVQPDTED
In short: as §1

ETV3 = target: T11, ETV3 (Homo sapiens, UniProt P41162-2 1-143)
T11 sequence: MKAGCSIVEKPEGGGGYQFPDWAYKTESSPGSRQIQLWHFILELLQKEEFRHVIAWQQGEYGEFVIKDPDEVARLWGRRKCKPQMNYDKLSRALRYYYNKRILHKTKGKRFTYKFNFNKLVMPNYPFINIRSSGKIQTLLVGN
In short: as §1

ETV6 = ETV6 (Homo sapiens, UniProt P41212 1-452)
Sequence of ETV6 (P41212 whole entry): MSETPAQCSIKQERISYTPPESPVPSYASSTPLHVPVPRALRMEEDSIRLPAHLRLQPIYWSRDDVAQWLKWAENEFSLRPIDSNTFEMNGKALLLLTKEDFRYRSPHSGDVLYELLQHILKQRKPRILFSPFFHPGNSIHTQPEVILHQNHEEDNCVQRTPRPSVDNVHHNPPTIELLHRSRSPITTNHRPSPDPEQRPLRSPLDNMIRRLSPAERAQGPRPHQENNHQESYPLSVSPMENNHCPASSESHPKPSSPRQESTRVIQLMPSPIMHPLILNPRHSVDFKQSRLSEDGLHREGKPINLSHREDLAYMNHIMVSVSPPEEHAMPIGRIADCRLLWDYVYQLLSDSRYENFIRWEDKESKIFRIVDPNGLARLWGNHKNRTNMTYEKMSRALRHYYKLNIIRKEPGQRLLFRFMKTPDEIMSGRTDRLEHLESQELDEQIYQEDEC
In short: as §1

**Q.** How did the binding signal (FLI1) turn out when ATGCAG was run?
**A.** 1.09 fold enrichment (6-mer frequency, TF over GST control)

**Q.** What about the binding signal (ELK1) of the same sequence?
**A.** 1.04 fold enrichment (6-mer frequency, TF over GST control)

**Q.** And the binding signal (GABPA)?
**A.** 1.14 fold enrichment (6-mer frequency, TF over GST control)

**Q.** What about the binding signal (ERG) of the same sequence?
**A.** 1.09 fold enrichment (6-mer frequency, TF over GST control)

**Q.** What about the binding signal (ELF1) of the same sequence?
**A.** 1.03 fold enrichment (6-mer frequency, TF over GST control)

**Q.** What about the binding signal (EHF) of the same sequence?
**A.** 1.08 fold enrichment (6-mer frequency, TF over GST control)

**Q.** What about the binding signal (SPI1) of the same sequence?
**A.** 1.06 fold enrichment (6-mer frequency, TF over GST control)

**Q.** And the binding signal (SPIB)?
**A.** 1.22 fold enrichment (6-mer frequency, TF over GST control)

**Q.** What about the binding signal (ETV5) of the same sequence?
**A.** 1.05 fold enrichment (6-mer frequency, TF over GST control)

**Q.** And the binding signal (ELF4)?
**A.** 1.05 fold enrichment (6-mer frequency, TF over GST control)

**Q.** And the binding signal (ETV2)?
**A.** 1.1 fold enrichment (6-mer frequency, TF over GST control)

**Q.** What about the binding signal (ELF3) of the same sequence?
**A.** 1.05 fold enrichment (6-mer frequency, TF over GST control)

**Q.** And the binding signal (ETV1)?
**A.** 1.1 fold enrichment (6-mer frequency, TF over GST control)

**Q.** What about the binding signal (ERF) of the same sequence?
**A.** 1.22 fold enrichment (6-mer frequency, TF over GST control)

**Q.** And the binding signal (ETV3L)?
**A.** 1.08 fold enrichment (6-mer frequency, TF over GST control)

**Q.** And the binding signal (ETS2)?
**A.** 1.11 fold enrichment (6-mer frequency, TF over GST control)

**Q.** And the binding signal (ETV3)?
**A.** 1.06 fold enrichment (6-mer frequency, TF over GST control)

**Q.** What about the binding signal (ETV6) of the same sequence?
**A.** 1.06 fold enrichment (6-mer frequency, TF over GST control)
